Experiments:
Assay in all cases: DAPPL (digital affinity profiling via proximity ligation, sequencing); 10 mM Tris-HCl pH 7.5, 50 mM NaCl, 1 mM DTT, 4% glycerol, room temperature, 30 min; GST-TFs on glutathione beads, 16-mer random dsDNA library, 0.1% formaldehyde crosslink after washing; high values mean tight binding
Conditions in all cases: protein: recombinant; tags: N-terminal GST; dsDNA, one strand shown
[1] = molecular target: T1, ERF (Homo sapiens, UniProt P50548 1-548)
T1 sequence: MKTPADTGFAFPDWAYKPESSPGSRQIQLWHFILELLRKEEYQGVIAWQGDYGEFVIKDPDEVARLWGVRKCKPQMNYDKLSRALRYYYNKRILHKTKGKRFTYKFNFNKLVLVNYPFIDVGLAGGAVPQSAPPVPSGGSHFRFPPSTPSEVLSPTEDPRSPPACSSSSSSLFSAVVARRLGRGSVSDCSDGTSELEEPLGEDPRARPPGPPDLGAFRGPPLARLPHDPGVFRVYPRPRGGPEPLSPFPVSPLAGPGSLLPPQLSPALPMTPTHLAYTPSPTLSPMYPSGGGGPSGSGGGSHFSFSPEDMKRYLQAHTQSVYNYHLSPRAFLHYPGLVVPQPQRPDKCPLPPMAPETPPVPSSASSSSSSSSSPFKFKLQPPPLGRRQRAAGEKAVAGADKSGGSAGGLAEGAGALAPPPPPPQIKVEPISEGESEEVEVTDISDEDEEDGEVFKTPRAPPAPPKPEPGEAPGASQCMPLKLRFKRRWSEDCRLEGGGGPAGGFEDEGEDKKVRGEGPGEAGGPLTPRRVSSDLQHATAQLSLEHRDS
Outline: (§1)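 Pools of DNA-barcoded human transcription factors, expressed in yeast as GST fusions on glutathione beads and combined with a tag-only sample, were incubated with 200 nmole of a 16-mer random double-stranded DNA library. Incubation took 30 min at room temperature in Tris/NaCl/DTT/glycerol buffer and was followed by washing, 0.1% formaldehyde crosslinking, proximity ligation (BsaI/T4 ligase, 1 h, 37 °C), PCR amplification and sequencing on an Illumina NextSeq500. Binding signal is the ratio of a hexamer's read frequency for a factor to its frequency for the tag-only sample.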

[2] = molecular target: T2, ETV3L (Homo sapiens, UniProt Q6ZN32 1-361)
T2 sequence: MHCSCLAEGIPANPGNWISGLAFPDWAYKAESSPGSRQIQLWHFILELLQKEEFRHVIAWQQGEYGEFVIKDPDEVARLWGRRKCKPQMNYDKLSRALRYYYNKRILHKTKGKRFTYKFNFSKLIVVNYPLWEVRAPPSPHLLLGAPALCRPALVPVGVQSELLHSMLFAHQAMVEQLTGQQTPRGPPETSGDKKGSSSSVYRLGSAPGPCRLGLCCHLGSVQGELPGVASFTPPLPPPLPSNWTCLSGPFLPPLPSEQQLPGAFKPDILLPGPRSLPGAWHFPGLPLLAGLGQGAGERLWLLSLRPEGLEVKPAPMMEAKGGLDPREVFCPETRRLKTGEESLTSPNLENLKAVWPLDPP
Outline: as §1

[3] = molecular target: T3, ETS2 (Homo sapiens, UniProt P15036 1-469)
T3 sequence: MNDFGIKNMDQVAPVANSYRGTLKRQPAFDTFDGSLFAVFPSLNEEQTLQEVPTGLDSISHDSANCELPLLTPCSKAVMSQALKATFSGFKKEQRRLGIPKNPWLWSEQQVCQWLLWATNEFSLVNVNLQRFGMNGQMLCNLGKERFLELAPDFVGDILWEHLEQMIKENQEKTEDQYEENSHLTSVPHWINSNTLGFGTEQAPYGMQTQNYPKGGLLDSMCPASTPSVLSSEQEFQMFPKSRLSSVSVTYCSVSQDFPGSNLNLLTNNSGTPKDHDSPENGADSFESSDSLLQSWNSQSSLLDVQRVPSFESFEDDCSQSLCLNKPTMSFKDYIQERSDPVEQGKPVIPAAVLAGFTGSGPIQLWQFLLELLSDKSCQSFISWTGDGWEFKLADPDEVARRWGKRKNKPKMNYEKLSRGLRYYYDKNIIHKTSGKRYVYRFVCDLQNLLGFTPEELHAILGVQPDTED
Outline: as §1

[4] = molecular target: T4, SPDEF (Homo sapiens, UniProt O95238 1-335)
T4 sequence: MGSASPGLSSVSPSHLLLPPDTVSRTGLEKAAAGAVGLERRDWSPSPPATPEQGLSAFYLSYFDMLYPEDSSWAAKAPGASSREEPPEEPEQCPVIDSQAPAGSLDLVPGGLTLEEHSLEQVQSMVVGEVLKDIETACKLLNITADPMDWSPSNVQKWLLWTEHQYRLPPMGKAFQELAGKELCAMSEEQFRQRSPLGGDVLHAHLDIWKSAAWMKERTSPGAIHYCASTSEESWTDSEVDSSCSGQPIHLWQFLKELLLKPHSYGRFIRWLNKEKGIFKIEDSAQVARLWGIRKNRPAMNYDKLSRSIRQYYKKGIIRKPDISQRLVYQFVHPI
Outline: as §1

[5] = molecular target: T5, ETV7 (Homo sapiens, UniProt Q9Y603 1-341)
T5 sequence: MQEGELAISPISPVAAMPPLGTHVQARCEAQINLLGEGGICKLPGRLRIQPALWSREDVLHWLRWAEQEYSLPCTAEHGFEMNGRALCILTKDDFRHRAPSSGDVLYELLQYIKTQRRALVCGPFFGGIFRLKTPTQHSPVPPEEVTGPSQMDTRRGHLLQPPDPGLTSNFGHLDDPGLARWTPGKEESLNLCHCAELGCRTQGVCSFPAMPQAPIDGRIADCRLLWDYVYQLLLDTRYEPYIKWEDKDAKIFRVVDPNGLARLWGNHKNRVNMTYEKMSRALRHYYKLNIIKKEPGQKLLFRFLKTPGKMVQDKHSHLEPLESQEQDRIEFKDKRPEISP
Outline: as §1

[6] = molecular target: T6, ELF5 (Homo sapiens, UniProt Q9UKW6-2 1-255)
T6 sequence: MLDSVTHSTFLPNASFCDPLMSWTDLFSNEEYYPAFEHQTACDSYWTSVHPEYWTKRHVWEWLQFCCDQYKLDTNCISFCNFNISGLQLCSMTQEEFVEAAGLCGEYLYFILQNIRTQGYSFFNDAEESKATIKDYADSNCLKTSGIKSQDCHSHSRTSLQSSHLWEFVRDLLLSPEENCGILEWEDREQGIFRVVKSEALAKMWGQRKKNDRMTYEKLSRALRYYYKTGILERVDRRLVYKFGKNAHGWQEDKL
Outline: as §1

[7] = molecular target: T7, ETV3 (Homo sapiens, UniProt P41162-2 1-143)
T7 sequence: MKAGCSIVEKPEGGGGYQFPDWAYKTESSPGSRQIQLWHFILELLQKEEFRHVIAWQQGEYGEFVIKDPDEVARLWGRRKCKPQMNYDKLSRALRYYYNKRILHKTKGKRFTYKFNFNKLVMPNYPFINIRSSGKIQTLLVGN
Outline: as §1

[8] = molecular target: ETV6 (Homo sapiens, UniProt P41212 1-452)
Outline: as §1

ETV6, sequence (P41212 whole entry): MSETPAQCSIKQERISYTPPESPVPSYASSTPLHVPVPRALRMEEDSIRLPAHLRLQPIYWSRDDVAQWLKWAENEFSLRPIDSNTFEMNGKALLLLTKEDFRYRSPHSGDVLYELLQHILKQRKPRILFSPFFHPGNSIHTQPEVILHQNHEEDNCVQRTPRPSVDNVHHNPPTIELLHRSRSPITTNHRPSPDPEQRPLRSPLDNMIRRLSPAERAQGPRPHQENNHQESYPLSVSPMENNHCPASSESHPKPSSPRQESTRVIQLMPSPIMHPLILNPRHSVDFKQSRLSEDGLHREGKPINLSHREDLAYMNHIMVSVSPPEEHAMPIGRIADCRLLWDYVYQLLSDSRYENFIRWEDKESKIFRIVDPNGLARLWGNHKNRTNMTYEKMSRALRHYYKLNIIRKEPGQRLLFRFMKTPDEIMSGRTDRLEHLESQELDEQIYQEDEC

| Sequence | binding signal [1] | binding signal [2] | binding signal [3] | binding signal [4] | binding signal [5] | binding signal [6] | binding signal [7] | binding signal [8] |
| --- | --- | --- | --- | --- | --- | --- | --- | --- |
| GTAAAA | 1.13 fold enrichment (6-mer frequency, TF over GST control) | 1.14 fold enrichment (6-mer frequency, TF over GST control) | 1.13 fold enrichment (6-mer frequency, TF over GST control) | 1.09 fold enrichment (6-mer frequency, TF over GST control) | 1.18 fold enrichment (6-mer frequency, TF over GST control) | 1.18 fold enrichment (6-mer frequency, TF over GST control) | 1.16 fold enrichment (6-mer frequency, TF over GST control) | 1.14 fold enrichment (6-mer frequency, TF over GST control) |
| CTGTTT | 1.37 fold enrichment (6-mer frequency, TF over GST control) | 1.49 fold enrichment (6-mer frequency, TF over GST control) | 1.45 fold enrichment (6-mer frequency, TF over GST control) | 1.42 fold enrichment (6-mer frequency, TF over GST control) | 1.38 fold enrichment (6-mer frequency, TF over GST control) | 1.62 fold enrichment (6-mer frequency, TF over GST control) | 1.36 fold enrichment (6-mer frequency, TF over GST control) | 1.49 fold enrichment (6-mer frequency, TF over GST control) |
| CATATT | 1.32 fold enrichment (6-mer frequency, TF over GST control) | 1.29 fold enrichment (6-mer frequency, TF over GST control) | 1.22 fold enrichment (6-mer frequency, TF over GST control) | 1.24 fold enrichment (6-mer frequency, TF over GST control) | 1.19 fold enrichment (6-mer frequency, TF over GST control) | 1.23 fold enrichment (6-mer frequency, TF over GST control) | 1.24 fold enrichment (6-mer frequency, TF over GST control) | 1.25 fold enrichment (6-mer frequency, TF over GST control) |
| TTTTCT | 1.36 fold enrichment (6-mer frequency, TF over GST control) | 1.35 fold enrichment (6-mer frequency, TF over GST control) | 1.32 fold enrichment (6-mer frequency, TF over GST control) | 1.28 fold enrichment (6-mer frequency, TF over GST control) | 1.42 fold enrichment (6-mer frequency, TF over GST control) | 1.26 fold enrichment (6-mer frequency, TF over GST control) | 1.54 fold enrichment (6-mer frequency, TF over GST control) | 1.32 fold enrichment (6-mer frequency, TF over GST control) |
| ATCCGG | 2.34 fold enrichment (6-mer frequency, TF over GST control) | 2.49 fold enrichment (6-mer frequency, TF over GST control) | 2.66 fold enrichment (6-mer frequency, TF over GST control) | 4.67 fold enrichment (6-mer frequency, TF over GST control) | 2.25 fold enrichment (6-mer frequency, TF over GST control) | 3.06 fold enrichment (6-mer frequency, TF over GST control) | 2.9 fold enrichment (6-mer frequency, TF over GST control) | 2.37 fold enrichment (6-mer frequency, TF over GST control) |
| CCTGTT | 1.66 fold enrichment (6-mer frequency, TF over GST control) | 1.79 fold enrichment (6-mer frequency, TF over GST control) | 1.8 fold enrichment (6-mer frequency, TF over GST control) | 2.09 fold enrichment (6-mer frequency, TF over GST control) | 1.63 fold enrichment (6-mer frequency, TF over GST control) | 2.1 fold enrichment (6-mer frequency, TF over GST control) | 1.9 fold enrichment (6-mer frequency, TF over GST control) | 1.73 fold enrichment (6-mer frequency, TF over GST control) |

Reference: publication PMC7862700, “An all-to-all approach to the identification of sequence-specific readers for epigenetic DNA modifications on cytosine”
